SNCA expr inhib = reduces expression of the alpha-synuclein gene; HEK-293 SNCA-luciferase knock-in, luminescence, 24 h; Potency, µM (highest dose often 57.2 µM), most hits filed as inhibitors; hit rate 0.17% among 140,000; further: nearly all actives have a fitted effect of over 45% in size
KDM5B inhibitor = inhibitors of human KDM5B histone demethylase. KDM5B demethylase, FDH-coupled NADH fluorescence (FDH is formaldehyde dehydrogenase). Potency, µM (doses to about 57.7 µM), actives largely listed as inhibitors. hit rate 2.6% among 220,000. AID 1347165; further: nearly all actives have a fitted effect of over 70% in size
Target sequence (Q9UGL1 whole entry, looked up): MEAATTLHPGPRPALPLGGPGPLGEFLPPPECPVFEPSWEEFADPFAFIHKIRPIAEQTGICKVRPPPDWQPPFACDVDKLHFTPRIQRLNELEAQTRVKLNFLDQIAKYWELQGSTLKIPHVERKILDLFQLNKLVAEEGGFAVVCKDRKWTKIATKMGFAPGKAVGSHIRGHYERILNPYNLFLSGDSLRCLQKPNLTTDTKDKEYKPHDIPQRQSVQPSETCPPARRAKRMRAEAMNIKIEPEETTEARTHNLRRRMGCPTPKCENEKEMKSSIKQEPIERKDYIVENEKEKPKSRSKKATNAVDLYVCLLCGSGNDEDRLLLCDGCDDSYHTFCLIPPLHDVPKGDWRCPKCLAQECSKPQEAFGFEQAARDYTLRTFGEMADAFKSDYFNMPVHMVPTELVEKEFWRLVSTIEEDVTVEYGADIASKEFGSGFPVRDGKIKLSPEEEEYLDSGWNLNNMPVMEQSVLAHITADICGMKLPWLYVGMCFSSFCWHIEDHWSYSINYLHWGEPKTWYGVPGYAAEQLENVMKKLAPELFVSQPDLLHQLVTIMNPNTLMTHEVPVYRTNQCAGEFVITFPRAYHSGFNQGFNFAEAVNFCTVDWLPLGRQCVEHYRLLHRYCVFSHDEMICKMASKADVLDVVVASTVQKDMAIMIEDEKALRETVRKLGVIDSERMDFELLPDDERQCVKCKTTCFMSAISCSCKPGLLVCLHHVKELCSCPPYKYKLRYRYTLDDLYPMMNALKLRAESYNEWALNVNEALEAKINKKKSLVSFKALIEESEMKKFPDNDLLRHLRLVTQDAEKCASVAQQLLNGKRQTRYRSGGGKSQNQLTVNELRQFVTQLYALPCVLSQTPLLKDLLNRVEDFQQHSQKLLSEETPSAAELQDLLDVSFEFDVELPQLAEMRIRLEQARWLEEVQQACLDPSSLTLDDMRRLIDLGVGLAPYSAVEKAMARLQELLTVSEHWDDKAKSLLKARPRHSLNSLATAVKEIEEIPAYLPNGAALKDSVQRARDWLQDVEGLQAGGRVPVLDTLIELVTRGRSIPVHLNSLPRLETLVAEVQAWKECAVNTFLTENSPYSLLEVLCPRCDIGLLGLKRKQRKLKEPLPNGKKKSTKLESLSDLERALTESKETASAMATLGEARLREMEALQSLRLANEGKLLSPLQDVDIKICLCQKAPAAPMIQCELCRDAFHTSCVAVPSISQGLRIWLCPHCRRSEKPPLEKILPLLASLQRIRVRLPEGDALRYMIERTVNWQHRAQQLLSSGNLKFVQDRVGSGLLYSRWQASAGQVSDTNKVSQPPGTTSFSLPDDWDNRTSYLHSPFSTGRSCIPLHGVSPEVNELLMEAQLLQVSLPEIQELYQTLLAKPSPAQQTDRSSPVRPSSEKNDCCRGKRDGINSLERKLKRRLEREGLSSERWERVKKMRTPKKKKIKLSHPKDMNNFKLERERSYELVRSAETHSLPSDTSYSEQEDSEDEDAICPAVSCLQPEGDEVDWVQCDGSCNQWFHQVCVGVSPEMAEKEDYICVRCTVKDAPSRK
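Compound dilutions met 200 nM (final) KDM5BΔAP for 10 min at room temperature before substrate addition. The substrate mix held 12.5 µM H3K4me3 with cofactors 25 µM α-ketoglutarate and 50 µM Fe²⁺. NADH signal gain over 30 min defined activity.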
SNCA viab count = cell viability loss counter-screen | AID 1671193 | hit rate 0.12% among 150,000 | HEK-293-SNCA-luc viability, GF-AFC fluorescence, 24 h | Potency, µM (doses to about 57.1 µM), hits mostly cytotoxic; further: nearly all actives have a fitted effect of over 30% in size
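Cytotoxicity counterscreen: after 24 h compound treatment of genome-edited SNCA-luciferase HEK-293 cells, live-cell protease substrate GF-AFC read by fluorescence after 30 min; activity scaled between DMSO (0%) and medium-only (-100%), curves Hill-fitted.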
IP6K1 inhibitor = blocks human inositol hexakisphosphate kinase 1; Q92551; IP6K1 kinase, ADP-Glo luminescence, 2 h; active compounds read low; activity change, % (series mostly up to about 58 µM); hit rate 0.81% among 140,000; in the data active means activity change below about -25%
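ADP-Glo luminescence measures ADP made by human IP6K1 during a 2 h RT reaction with ATP/IP6 (mix at 1.3 mM/130 uM); top library doses 57.5 and 19.1 uM final.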
IP6K1 inh cnf = confirmation of human IP6K1 inhibitors; shares compounds with IP6K1 inhibitor; recombinant IP6K1 kinase, ADP-Glo luminescence, 2 h; Potency, µM (highest dose often 49 µM), most hits filed as inhibitors; hit rate 13% among 1,200; AID 1645852; further: nearly all actives have a fitted effect of over 65% in size
A number is an active result; . = inactive; ? = inconclusive; / = no result shown; [ ] = dose if it differs, or a comment. Rows were chosen to be rich in hits. Some 2.9% of all compounds tested hit in one or more screens of this group. Unless noted, the call rests on the fitted dose curve; in most records, active means well fitted curve in the direction sought with a large enough effect; inconclusive means small, poorly fitted or top-dose-only effect, or another doubt; inactive means no such curve, though single readings can be large; an effect the other way counts as inactive or inconclusive.

SMILES	SNCA expr inhib	KDM5B inhibitor	SNCA viab count	IP6K1 inhibitor	IP6K1 inh cnf
CN(Cc1ccc(CN2CCCC(O)(CO)C2)o1)S(C)(=O)=O (centres undefined)	.	.	.	.	/
CC(C)CCN(Cc1ccco1)C(=O)Cn1ncc2c([nH]c3ccccc32)c1=O	?	?	.	-29	.
COCc1ccc(C(=O)N[C@@H]2CCOC[C@H]2OCc2ccccc2)s1	.	.	.	.	/
Cc1ccccc1-c1nc(CNC(=O)Nc2ccc(Cl)cc2)c(C)o1	/	.	/	/	/
CCc1cccc(NC(=O)c2cc3c(=O)n(Cc4ccccc4)ccc3nc2C)c1	.	?	.	-27	.
CCOc1ccccc1-c1noc(-c2nnn3c2COC(c2ccc(OC)cc2)C3)n1 (centres undefined)	.	18µM	.	.	/
COc1cccc2c1cc1c(=O)n(CC(=O)N3CCN(c4cccc(C)c4C)CC3)nc(C)n12	.	?	.	-26	.
Cc1ccccc1CNC(=O)c1cnc2sc(N3CCOCC3)nn2c1=O	.	?	.	-100	.
Cc1[nH]c2ccccc2c1C1c2ccccc2C(=O)N1CCC(=O)N1CCN(c2ccccc2)CC1 (centres undefined)	/	.	/	/	/
COc1ccccc1CNC[C@H]1Cn2cc(-c3ccc(C)cc3)nc2CO1	.	.	.	.	/
O=C(O)c1ccc(-c2c[nH]c3ncc(-c4ccccc4)cc23)cc1C1CCCC1	?	/	.	/	?
CN(c1ccccc1)c1cc(=O)c2ccnc(-c3ccncc3)c2o1	.	.	.	.	/
COc1ccc(-c2nnc3ccc(NC(C)C)nn23)nc1	.	?	.	.	/
C=CC(C)(O)CC/C=C(\C)COC1O[C@H](CO)[C@@H](O)[C@H](O)[C@H]1O (some centres undefined)	/	/	?	-34	/
COc1ccc(-c2nc(CSCC(=O)N3CCN(c4cccc(C)c4C)CC3)c(C)o2)cc1OC	.	?	?	-26	.
COc1ccc(C(=O)Nc2ccc(-c3nnc4n3CCCC4)cc2)cn1	.	.	.	.	/
O=C(NC1CC1)c1ccc2cncn2c1	.	32µM	.	.	/
CCOc1ccc2c(n1)CCN(C(=O)Cc1c[nH]c3ccccc13)C2	.	.	.[12.5 µM]	-26	.
Cc1nn(C)c(C)c1NC(=O)c1nn(C)cc1Br	/	.	/	/	/
O=C(Nc1ncc([N+](=O)[O-])s1)c1ccccc1O	/	/	?	-30.7	?
O=C(Cc1c[nH]c2ncc(-c3cn[nH]c3)cc12)NCc1cccnc1	.	?	.	.	/
O=C(Nc1cccc(-c2ccc(N3CCOCC3)nn2)c1)Nc1ccccc1F	.	?	.	-32	?
O=C(O)c1cc(O)c(O)c(O)c1	.	/	.	-28	.
O=c1[nH]nc(-c2ccco2)c2c1Nc1nnnn1C2c1ccc(Cl)cc1Cl (centres undefined)	/	.	/	/	/
Cc1ccc(-c2csc(=Nc3ccc(F)cc3)n2Cc2ccc3c(c2)OCO3)cc1C	.	?	.	-36	.
SMILES	SNCA expr inhib	KDM5B inhibitor	SNCA viab count	IP6K1 inhibitor	IP6K1 inh cnf
CN(Cc1cnn(C)c1)C(=O)C1C2C(=O)N(Cc3ccc(F)cc3)C[C@@]23C=C[C@@H]1O3 (some centres undefined)	.	.	.	-42	.
CCOc1ccc(NC(=O)c2cc(-c3ccc[nH]3)n[nH]2)cc1	.	.	.	.	.
O=C(NCC1CC1)C1CCCN1S(=O)(=O)c1ccc(Br)s1 (centres undefined)	/	.	/	/	/
CCCCN(CC)C(=O)C1CCC(CNS(=O)(=O)c2cccc3nsnc23)CC1 (centres undefined)	.	.	.	-30	.
Cc1ccc(C(=O)N2CCC(N3C(=O)c4c(c(C)nn4-c4ccccc4)C3C(C)C)CC2)cc1 (centres undefined)	/	/	/	.	/
Cc1cccc(C(=O)n2nc(-c3cccnc3)nc2NCc2ccccc2)c1	.	.	.	-30	?
Cc1ccc(C(=O)Nc2ccc(S(=O)(=O)O)c3cc(S(=O)(=O)O)cc(S(=O)(=O)O)c23)cc1NC(=O)c1cccc(NC(=O)Nc2cccc(C(=O)Nc3cc(C(=O)Nc4ccc(S(=O)(=O)O)c5cc(S(=O)(=O)O)cc(S(=O)(=O)O)c45)ccc3C)c2)c1	.	/	?	-94.8	3.26µM
Cc1nn(-c2ccccc2)c2c1C(C(C)C)N(C1CN(C(=O)Cc3cccc(Cl)c3)C1)C2=O (centres undefined)	/	/	/	.	/
CN(C)Cc1nnc(C2CC(NC(=O)c3ccccc3-c3ncn[nH]3)C2)n1C (centres undefined)	.	.	.	-28	.
O=C(NCc1cccc(Cl)c1)C1CCCN1C(=O)c1cccc(-c2ccccn2)c1 (centres undefined)	/	/	/	.	/
O=C(Nc1nnc(N2CCCCCC2)s1)Nc1cc(F)ccc1F	.	.	.	-29	.
CC(C)(C)OC(=O)N1CCC(c2c(C(=O)NCCc3ccccc3)cnn2-c2ccc(F)cc2)CC1	?	.	.	-26	.
CCn1c2ccccc2c2cc(CN3CCN(Cc4ccccc4F)CC3)ccc21	.	?	.	-26.4	.
C=CCOc1c(OC)ccc2c1CN(CC1CC1)C(=O)CCN2C[C@@H](O)COCc1ccccc1	/	/	/	.	/
CCOC(=O)C1CCN(Cc2cn3c(-c4ccc(OC)cc4)nnc3s2)CC1	.	.	.	-25	.
O=C1Nc2nc(-c3c(O)cccc3OCC3CC3)cc([C@@H]3CCCNC3)c2CO1	/	/	?	.	.
Cc1cc(=O)n(CC(=O)Nc2ccc(Cl)cc2)c(N2CCc3ccccc3C2)n1	?	?	.	.	/
O=C(O)c1ccc(CN2Cc3[nH]cnc3C[C@H]2c2nc(-c3ccc(F)cc3)no2)cc1	.	?	.	.	/
O=C(NCc1cccs1)c1cn2cc(-c3ccccc3)sc2n1	.	/	.	.	/
CC(C)NC(=O)c1ccc(-c2ccc(N3CCCCCC3)nc2)cc1	.	.	.	.	/
COc1nccnc1NC1CCN(C(=O)c2cccs2)CC1	.	25.1µM	.	.	/
Cc1ccc(C(=O)NCC(=O)NCCc2c[nH]c3ccccc23)cc1	/	.	/	/	/
N#Cc1ncn(Cc2nc(-c3ccc(F)cc3)no2)n1	/	.	/	/	/
CCOC(=O)c1ccc(NC(=O)CSc2nnc(-c3ccncc3)n2-c2ccccc2)cc1	.	.	.	-27	.
Cc1nn(-c2ccccc2)c2c1C(C(C)C)N(C1CCN(C(=O)N(C)C)C1)C2=O (centres undefined)	/	/	/	.	/
COc1ccc(S(=O)(=O)N(CC(=O)NC(C)c2ccccc2)c2ccc(C)cc2)cc1OC (centres undefined)	.	.	.	-33	?
Cc1ccc(C)c(N2CCN(S(=O)(=O)c3csc(C(N)=O)c3)CC2)c1	.	.	.	-30	?
Cc1ccccc1C(=O)N1CCC(N2C(=O)c3c(c(C)nn3-c3ccccc3)C2C2CC2)CC1 (centres undefined)	/	/	/	.	/
Cc1cccc(CN2CCNc3cc(-c4ccnc(C)c4)ncc3C2)c1	.	?	?	-29	.
O=C1NCC2(CCCN(C(=O)c3cn[nH]c3-n3cnnn3)C2)O1 (centres undefined)	.	.	.	.	/

From PubChem
